The compounds below were run on ACVR2A. Conditions: concentration: 1 μM,replicates: in singlicate; n = 1.
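Further: KINOMEscan kinase panel screen.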

`N#Cc1cccc(C(=O)NC2CCN(c3ccnc(Nc4ccc(F)cc4)n3)C2)c1` (stereo not drawn) [GSK1379708] and `COc1cccc(CNC(=O)NC2CCN(c3ccnc(Nc4cc(OC)c(OC)c(OC)c4)n3)C2)c1` (stereo not drawn) [GSK1379765] are the same in “%Inh” value: 0% for the first, 0% for the second.

Going from `CN(c1cccc(CNc2nc(Nc3ccc4c(c3)CC(=O)N4)ncc2C(F)(F)F)c1)S(C)(=O)=O` to `CNC(=O)c1ccccc1Nc1nc(Nc2cccc(CS(C)(=O)=O)c2)ncc1C.O=CO` [GSK1520489], the “%Inh” value rises from 0% to 7%.

`C[C@@H](Oc1cc(-n2cnc3cc(-c4cnn(C)c4)ccc32)sc1C(N)=O)c1ccccc1Cl` [GSK580432] and `COc1cc2c(Nc3ccc(NC(=O)c4ccccc4)cc3)ncnc2cc1OCCCN1CCOCC1` [GSK301329] are the same in “%Inh” value: 0% for the first, 0% for the second.

`CC(C)S(=O)(=O)N1CCN(Cc2ccc3c(c2)nc(NC(=O)c2ccsc2)n3C[C@H](O)c2ccccc2)CC1` [GW635815] and `Cc1n[nH]c2cc(Nc3ccnc(Nc4cccc(CN5CCOCC5)c4)n3)ccc12` [GW682569] are the same in “%Inh” value: 0% for the first, 0% for the second.

Going from `CC(=O)Nc1nc2cnc(Nc3cc(NC(=O)c4cccc(CC(C)(C)C#N)c4)ccc3C)nc2s1` to `Cc1nnc(-c2ccc3occ(-c4ccc(S(C)=O)cc4)c3n2)o1` (stereo not drawn), the “%Inh” value falls from 11% to 0%.

In the case of `Cl.Cl.NC[C@H](CC1CCCCC1)NC(=O)c1ccc(-c2ccnc3[nH]ccc23)s1` [GSK1581428], the “%Inh” value is reported as 61%.

These compounds were tested on ACVR2B. Conditions: concentration: 1 μM,replicates: in singlicate; n = 1.

`CN1CCN(CCNc2nc3cc(Oc4ccc(NC(=O)Nc5cc(C(F)(F)F)ccc5F)cc4)ccc3[nH]2)CC1.Cl.Cl` [GW768504] and `COC(=O)Nc1nc2cc(Oc3ccc(NC(=O)Nc4cc(C(F)(F)F)ccc4Cl)cc3)ccc2[nH]1.Cl` [GW697465] are the same in “%Inh” value: 0% for the first, 0% for the second.

Going from `COc1cccc(OC)c1C(=O)Nc1cccc(-c2nn3ccccc3c2-c2ccnc(Nc3cccc(F)c3)n2)c1` [GSK361065] to `COC(=O)c1cccc(NC(=O)NC2CCN(c3ccnc(Nc4cc(OC)c(OC)c(OC)c4)n3)C2)c1` (stereo not drawn) [GSK1379767], the “%Inh” value falls from 27% to 6%.

Compared with `CC(=O)Nc1ccc(-c2cc3ncnc(SCC(=O)O)c3s2)cc1`, `NC(=O)Nc1sc(-c2ccc(F)cc2)cc1C(N)=O` [GW789449] is lower in “%Inh” value: 30% for the first, 28% for the second.

`CCOC(=O)N1CCC(n2cnc(-c3ccc(F)cc3)c2-c2ccnc(N)n2)CC1` [SB-219952] and `CSc1nccc(-c2c(-c3ccc(F)cc3)ncn2CCCN2CCOCC2)n1.Cl` [SB-217146] are the same in “%Inh” value: 0% for the first, 0% for the second.

`C[C@@H]1CCN(C(=O)N2CCCC2)C[C@@H]1N(C)c1ncnc2[nH]ccc12` and `Cl.Cl.NC[C@H](CC1CCCCC1)NC(=O)c1ccc(-c2ccnc3[nH]ccc23)s1` [GSK1581428] are the same in “%Inh” value: 0% for the first, 0% for the second.

`COc1cccc(C2=C(Nc3cccc(Cl)c3)C(=O)NC2=O)c1` [SB-341556] and `CN(c1cccc(CNc2nc(Nc3ccc4c(c3)CC(=O)N4)ncc2C(F)(F)F)c1)S(C)(=O)=O` are the same in “%Inh” value: 0% for the first, 0% for the second.

First: COC(=O)c1cccc(NC(=O)NC2CCN(c3ccnc(NCc4ccc(F)cc4)n3)CC2)c1 [GSK1379860]
Second: N#Cc1cccc(C(=O)NC2CCN(c3ccnc(Nc4ccc(F)cc4)n3)C2)c1 (stereo not drawn) [GSK1379708]
The “%Inh” value of the first is higher: 23% for the first, 0% for the second.

First: O=C(Nc1ccc(Oc2ccc3nc(NC(=O)C4CC4)cn3n2)c(F)c1)c1cccn(-c2ccccc2)c1=O
Second: Cc1ccc(C(=O)Nc2ccc(Oc3ccc4nc(NC(=O)C5CC5)cn4c3)c(F)c2)c(=O)n1-c1ccccc1
The “%Inh” value of the first is higher: 31% for the first, 16% for the second.

First: Cn1ccc2ncnc(Oc3ccc(NC(=O)Nc4cncc(C(F)(F)F)c4)c(Cl)c3)c21
Second: Cn1ccc2ncnc(Oc3ccc(NC(=O)Nc4cccc(C(F)(F)F)c4)c(F)c3)c21
The “%Inh” value of the first is lower: 0% for the first, 36% for the second.

Compared with `CCn1c(-c2nonc2N)nc2cncc(CNC3CCNCC3)c21.Cl` [SB-747651], `Cc1n[nH]c2cc(Nc3ccnc(Nc4cccc(CN5CCOCC5)c4)n3)ccc12` [GW682569] is higher in “%Inh” value: 0% for the first, 39% for the second.

Compared with `Cl.c1ccc(Oc2ccc(Nc3ccnc4cc(-c5ccc(CN6CCNCC6)o5)ccc34)cc2)nc1` [GW567142], `COc1cc2c(Nc3ccc(NC(=O)c4ccccc4)cc3)ncnc2cc1OCCCN1CCOCC1` [GSK301329] is lower in “%Inh” value: 41% for the first, 0% for the second.

Compared with `Nc1nccc(-c2ccc3c(N)n[nH]c3c2)n1` [GSK1034945], `Cl.Nc1n[nH]c2cc(-c3ccccn3)ccc12` [GSK2189892] is lower in “%Inh” value: 44% for the first, 6% for the second.

First: O=C(Nc1cccc(C(F)(F)F)c1)c1cccc(Oc2ccc3nccn3n2)c1
Second: CC(=O)Nc1nc2cnc(Nc3cc(NC(=O)c4cccc(CC(C)(C)C#N)c4)ccc3C)nc2s1
The “%Inh” value of the first is higher: 8% for the first, 0% for the second.

First: CCNCC(Cc1ccccc1)NC(=O)c1cc(Br)c(-c2ccnc3[nH]ccc23)s1.Cl.Cl (stereo not drawn) [GSK1383280]
Second: CNC(=O)c1ccccc1Nc1nc(Nc2cccc(CS(C)(=O)=O)c2)ncc1C.O=CO [GSK1520489]
The “%Inh” value of the first is lower: 2% for the first, 54% for the second.

Compared with `O=C1NCCc2[nH]c(-c3ccncc3)cc21`, `Cc1ccn2nc(-c3ccc(F)cc3)c(-c3ccncc3)c2c1.Cl` [GW457859] is lower in “%Inh” value: 70% for the first, 32% for the second.

Compared with `CS(=O)c1ccc(-c2coc3ccc(-c4n[nH]c(=O)o4)cc23)cc1` (stereo not drawn), `Cc1nnc(-c2ccc3occ(-c4ccc(S(C)=O)cc4)c3n2)o1` (stereo not drawn) is lower in “%Inh” value: 19% for the first, 0% for the second.

Going from `Cn1ccc2ncnc(Oc3ccc(NC(=O)Nc4cnn(C(C)(C)C)c4)c(Cl)c3)c21` to `C[C@@H](Oc1cc(-n2cnc3cc(-c4cnn(C)c4)ccc32)sc1C(N)=O)c1ccccc1Cl` [GSK580432], the “%Inh” value rises from 0% to 25%.

Compared with `COc1cc2ncn(-c3cc(OCC4CCCCC4)c(C(N)=O)s3)c2cc1OC` [GSK204559], `COc1cccc(CNC(=O)NC2CCN(c3ccnc(Nc4cc(OC)c(OC)c(OC)c4)n3)C2)c1` (stereo not drawn) [GSK1379765] is lower in “%Inh” value: 32% for the first, 14% for the second.

With `CC(C)S(=O)(=O)N1CCN(Cc2ccc3c(c2)nc(NC(=O)c2ccsc2)n3C[C@H](O)c2ccccc2)CC1` [GW635815] the “%Inh” value was 0%.
